NR3A LBD binder = modulators (binders) of human NR3A ligand-binding domain. NR3A LBD differential scanning fluorimetry, Tm shift; 0% = protein alone, 100% = glycine-bound protein. 340,000 tested, 2.5% active. AID 1259313. Tm shift relative to glycine control, % at 25 µM;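 active = melting temperature shift of at least 10% of the positive control shift, at one fixed dose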
rCAG binder = r(CAG) repeat RNA binding; TO-PRO-1 dye displacement fluorescence; inhibition, % at 3 µM; 370,000 tested, 1.3% active;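 active = inhibition above the plate cutoff, the mean of all test compounds on that plate plus 3 SD, cut at about 35% in these data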;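 note: higher means more dye released from RNA so lower well fluorescence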
ADAM10 inh = inhibitors of human ADAM10 | recombinant ADAM10, EDANS/DABCYL FRET peptide cleavage, 3 h | inhibition, % at 7 µM | 370,000 tested, 0.62% active;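 active = inhibition above a per-campaign cutoff equal to the mean of compounds falling between control-based bounds plus 3 SD, cut at about 20% in these data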
KLK7 zymogen act = proKLK7 (human) activation, primary screen | 370,000 tested, 0.9% active | purified proKLK7, EDANS-DABCYL substrate fluorescence; 100% is mature enzyme control, 0% vehicle | activation, % at 7 µM | AID 652039;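 active = activation above the mean of all tested compounds plus 3 SD, computed per campaign excluding outliers beyond control limits, cut at about 13% in these data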
Target sequence (P49862 whole entry, looked up): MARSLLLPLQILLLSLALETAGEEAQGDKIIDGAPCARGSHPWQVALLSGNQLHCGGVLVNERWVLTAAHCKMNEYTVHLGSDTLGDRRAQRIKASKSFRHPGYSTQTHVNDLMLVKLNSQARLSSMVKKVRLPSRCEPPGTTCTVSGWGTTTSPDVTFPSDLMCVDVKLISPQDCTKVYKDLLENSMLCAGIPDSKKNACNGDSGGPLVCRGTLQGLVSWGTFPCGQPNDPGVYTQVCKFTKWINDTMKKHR
AHR activator = human AHR activation; P35869; AHR-responsive luciferase reporter cells, luminescence; activation, % at 5 µM; 320,000 tested, 2.5% active; AID 2796; in the data active = activation above about 47%
ADAM17 inh = inhibits human ADAM17 | P78536 | recombinant ADAM17, EDANS/DABCYL FRET peptide cleavage | inhibition, % at 6.95 µM | 370,000 tested, 0.83% active | AID 720648;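 active = inhibition above the mean of compounds lying between control limits plus 3 SD, set per campaign, cut at about 8.5% in these data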
Hits are given with their value; 0 = inactive; - = no result given. A selection: hits, their analogues and other compounds. The true share with any hit is near 7%.

SMILES	NR3A LBD binder	rCAG binder	ADAM10 inh	KLK7 zymogen act	AHR activator	ADAM17 inh
COC(=O)C1CN(C2CCCC2)CCS(=O)(=O)N1Cc1cn(Cc2ccc(F)cc2)nn1 (stereo not drawn)	-	0	0	0	-	0
Cn1c(CNC(=O)c2ccco2)nnc1SCC(=O)Nc1ccccc1Cl	13	0	0	0	0	0
CCn1ncc(Br)c1C(=O)Nc1sc2c(c1C(N)=O)CCC2	0	0	0	0	49	0
COc1ccc(OC)c(NC(=O)CN2CCc3ccccc3C2)c1	0	0	0	0	0	0
CN(C)c1cccc2c(S(=O)(=O)NCC3CCN(C(=O)C(=O)c4cccs4)CC3)cccc12	-	0	0	0	-	0
COc1ccc(Cl)cc1NC(=O)NNC(=O)c1ccccn1	77	0	0	0	-	0
COC(=O)c1ccc2nc(-c3cccc(Br)c3)c(Cc3cccc(Cl)c3)n2c1	-	0	0	0	-	0
Cc1ccc2[nH]c(=O)c(-c3noc(C(C)C)n3)cc2c1	0	0	0	0	54.9	0
C=CCn1c(SCCC)nc2sc3c(c2c1=O)CCc1ccccc1-3	0	0	0	0	0	0
O=C(NCc1ccc2c(c1)OCO2)C1CCC(CNS(=O)(=O)c2ccc(Cl)cc2)CC1 (stereo not drawn)	0	0	0	0	0	0
O=C(CSc1nc(-c2ccc(F)cc2)nc2c1Cc1ccccc1O2)Nc1cccc(C(=O)O)c1	19.0	0	0	0	-	0
O=C(NC(=S)Nc1ccccc1N1CCOCC1)c1ccc(Br)cc1	0	0	0	0	55	0
CCOC(=O)c1c(O)c2ccccc2n(-c2ccccc2)c1=O	11	0	0	0	0	0
Cc1nn(-c2ccccc2)c2sc(C(=O)NCCc3ccccc3)cc12	-	0	0	0	-	0
CN1CCN(S(=O)(=O)c2ccc(NC(=O)Nc3cccc(Cl)c3)cc2)CC1	14	0	0	0	0	0
CCC(=O)N(Cc1ccco1)C1CC(=O)N(c2ccccc2)C1=O (stereo not drawn)	0	0	0	0	0	0
O=C(Nc1cccnc1)c1cc(-c2cc(Cl)ccc2O)n[nH]1	32	0	0	0	0	0
COc1ccc(CN2CN3Cc4ccc(C)cc4C3CS2(=O)=O)cc1 (stereo not drawn)	-	0	0	0	-	0
CC1CCc2c(sc(NC(=O)COC(=O)c3ccccc3NCc3ccco3)c2C#N)C1 (stereo not drawn)	0	0	0	0	0	0
COc1ccccc1NS(=O)(=O)c1cccc(NC(=O)NCCCl)c1	0	0	0	0	0	0
COC(=O)[C@]12C[C@H](CC(=O)NCCCCc3ccccc3)C(=O)N(CCc3ccc(OC)c(OC)c3)C1=C[C@H](COCc1ccccc1)O[C@@H]2C	-	0	0	0	-	0
CCOC(=O)C1CCCN(C(=O)C2(c3ccc(Cl)cc3)CCCC2)CC1 (stereo not drawn)	-	0	0	0	-	0
O=C(Nc1ccc(F)c(F)c1)c1cc(S(=O)(=O)N2CCN(c3ccccn3)CC2)ccc1F	0	0	0	0	0	9.6
Cn1ccsc1=NC(=O)c1ccc(S(C)(=O)=O)c([N+](=O)[O-])c1	0	0	0	0	61.8	0
CCc1ccc2[nH]c3nc(C)cc(C)c3c(=O)c2c1	0	0	0	0	48	0
SMILES	NR3A LBD binder	rCAG binder	ADAM10 inh	KLK7 zymogen act	AHR activator	ADAM17 inh
O=C(/C=C/c1ccco1)Nc1cccnc1	0	0	0	0	71.0	0
CCC1(C)CC(C(CC(=O)O)c2ccc(C)cc2)CCO1 (stereo not drawn)	11	0	0	0	0	0
COc1cccc2cc(-c3nc(-c4cccs4)cs3)c(=O)oc12	0	0	0	0	48	0
CC1(C)OC(=O)C2=C(CC(CCc3ccccc3)OC2c2ccc(F)cc2)O1 (stereo not drawn)	-	0	0	0	-	0
O=C(Nc1ccccc1)c1cc([N+](=O)[O-])ccc1NC1CCCCC1	0	0	0	0	51.7	0
O=S(=O)(NNc1ncc(C(F)(F)F)cc1Cl)c1ccccc1	0	0	0	0	69	0
O=C1c2ccccc2S(=O)(=O)c2cc(N3CCc4ccccc4C3)ccc21	-	-	-	-	0	-
S=C(NCCc1cccc(Cl)c1)NC1CCCCC1	12	0	0	0	-	0
OC(c1ccccc1)(c1ccccc1)c1cnc2ccccn12	-	-	0	-	-	0
COc1ccccc1C(=O)Nc1sc2c(c1C(N)=O)CCCC2	35	0	0	0	55	0
O=C(NCCN1CCOCC1)c1c(O)nc2ccccn2c1=O	0	0	0	0	0	0
COC(=O)C[C@H]1CC[C@H]2[C@H](COc3ccc(NS(=O)(=O)c4cccc(F)c4)cc3C(=O)N2C)O1	-	0	0	0	-	0
O=C(NC1CCCC1)C1CCN(C(=O)c2cccc(Cl)c2)CC1	0	0	0	0	0	0
COc1ccc(C)cc1-n1c(SCC(=O)NCC2CCCO2)nc2c([nH]c3ccccc32)c1=O (stereo not drawn)	0	0	0	0	67.2	0
C/C(=N\Nc1ccc([N+](=O)[O-])cc1)c1ccc(N)cc1	11	0	0	0	0	0
O=C(CSc1ccc(-c2cccnc2)nn1)Nc1ccc(F)cc1F	0	0	0	0	65	0
O=C(Nc1cc(Cl)ccc1-n1cncn1)c1ccc(Br)o1	0	0	0	0	61	0
O=C(NC(=S)Nc1ccccc1O)c1cccnc1	0	0	0	0	58	0
Cc1cc(C(=O)COC(=O)CNC(=O)c2ccco2)c(C)n1Cc1ccco1	0	0	0	0	0	0
Cn1c(Oc2ccc(Cl)cc2)c(C=O)c2ccccc21	15	0	0	0	0	0
CCOC(=O)C1CCN(C(=O)c2cc(S(=O)(=O)N(C)C)ccc2N2CCCC2)CC1	0	0	0	0	0	0
COc1ccc(-c2nc3ccccn3c2NCc2ccc3c(c2)OCO3)cc1	0	0	0	0	0	0
CC(C)(O)c1ccc2c(c1)CCC1C(C)(C(=O)O)CCCC21C (stereo not drawn)	0	0	0	0	0	0
Clc1ccc(CNC2CCCC2)c(Cl)c1	0	0	0	0	0	0
CCCC(=O)Nc1cc(C)c2c(=O)oc3ccccc3c2n1	0	0	0	0	53	0
SMILES	NR3A LBD binder	rCAG binder	ADAM10 inh	KLK7 zymogen act	AHR activator	ADAM17 inh
Cc1nc2cc(NC(=O)c3ccc(Br)s3)ccc2s1	25	0	0	0	0	0
Nc1cc(Oc2ccc(Cl)cc2Cl)nc(N)n1	0	0	0	0	0	0
CCN(CC)CCOC(=O)c1ccc(NC(=O)/C=C/c2cccs2)cc1	0	0	0	0	0	0
COc1ccc(C2Nc3ccccc3C(=O)N2Cc2ccc(C)o2)cc1COc1c(C)cccc1C (stereo not drawn)	-	-	0	-	-	0
CCOC(=O)N1CCC(N2C(=O)c3ccc(C(=O)Nc4cccc(OC)c4)cc3C2=O)CC1	11	0	0	0	0	0
CC(=O)Nc1ccc(S(=O)(=O)NC2=C(N3CCN(Cc4ccccc4)CC3)C(=O)c3ccccc3C2=O)cc1	0	0	0	0	0	0

Assay outcomes from PubChem BioAssay.
